# Screening data from PubChem BioAssay.
# KB-3-1 cytotox = qHTS assay for MDR1-selective chemotherapeutics: Primary screen using the parental adenocarcinoma cell KB-3-1 | KB-3-1 viability, CellTiter-Glo ATP luminescence, 72 h | Potency, µM (top dose mostly 46.1 µM), usual class: cytotoxic | 400,000 compounds, 1.4% hits | AID 1347075, 2019; also: nearly all actives have a fitted effect of over 60% in size
#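 72 h, 37 °C compound treatment of KB-3-1 parental cells; CellTiter-Glo added, 10 min, luminescence read. Data corrected against DMSO-only plates and normalized before curve fitting.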
# KB-V1 MDR tox = qHTS assay for MDR1-selective chemotherapeutics: Primary screen using the drug-selected MDR subline cells KB-V1. KB-V1 MDR cells viability, CellTiter-Glo, 72 h. Potency, µM (doses to about 46.1 µM), usual class: cytotoxic. 400,000 compounds, 3.4% hits; also: nearly all actives have a fitted effect of over 60% in size
#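 KB-V1 cells (P-gp-expressing MDR subline of KB-3-1) in phenol-red-free DMEM with 10% FBS were exposed to library compounds over a concentration series for 72 h at 37 degrees C. Viability read by CellTiter-Glo luminescence; concentration-effect curves fitted after normalization.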
# HT1080 IDH1KD tx = qHTS for induction of synthetic lethality in tumor cells producing 2HG: qHTS for the HT-1080-IDH1KD cell line; Potency, µM (series often up to 46.1 µM), inactives show at the highest dose activity, negative = toxicity, actives largely listed as cytotoxic; 360,000 compounds, 2% hits; HT-1080 IDH1 knockdown viability, ATP luminescence, 48 h; AID 686971, 2013;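 also: 0% = DMSO wells and -100% = cell-free medium wells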
#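 In this qHTS, HT-1080 cells depleted of IDH1 are exposed for 48 h at 37 °C to compound titrations. Toxicity is scored from CellTiter-Glo luminescence, with DMSO as full viability and medium alone as none.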
# HT1080-NT tox = qHTS for induction of synthetic lethality in tumor cells producing 2HG: qHTS for the HT-1080-NT fibrosarcoma cell line | AID 686970, 2013 | Potency, µM (highest dose often 46.1 µM), for the others: at the highest dose activity, negative = less viability, actives largely listed as cytotoxic | HT-1080-NT fibrosarcoma viability, CellTiter-Glo ATP luminescence, 48 h | 360,000 compounds, 1.6% hits;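 also: NT is the 2HG producing partner of a matched IDH1 knockdown line; 0% = DMSO-treated cells and -100% = media-only wells without cells; nearly all actives have a fitted effect of over 55% in size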
#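 Viability of the 2HG-overproducing fibrosarcoma line after 48 hours of compound exposure at 37 degrees C was determined by luminescence with CellTiter-Glo, and concentration-effect curves were then fitted and categorized.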
# TDP1 cell CPT = qHTS for Inhibitors of human tyrosyl-DNA phosphodiesterase 1 (TDP1): qHTS in cells in presence of CPT | Potency, µM (titrated, usually from 46.2 µM), inactives show at the top dose activity change, negative = growth inhibition, most hits filed as inhibitors | AID 686979, 2013 | chicken DT40 Tdp1-/-;hTDP1 cells + 20 nM CPT, ATP luminescence, 48 h | 420,000 compounds, 12% hits; also: nearly all actives have a fitted effect of over 55% in size
#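 Cell growth measured by CellTiter-Glo luminescence after a minimum 48 h, 37 C compound exposure with 20 nM CPT in Tdp1-knockout DT40 cells stably expressing hTDP1, seeded 400/well; qHTS titration format.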
# DT40 TDP1 no CPT = qHTS for Inhibitors of human tyrosyl-DNA phosphodiesterase 1 (TDP1): qHTS in cells in absence of CPT; DT40 Tdp1-/- hTDP1 cells, no CPT, ATP luminescence, 48 h; Potency, µM (top dose mostly 46.2 µM), without a hit: at the top dose activity change, negative = growth inhibition, actives largely listed as inhibitors; 420,000 compounds, 15% hits; AID 686978, 2013; also: nearly all actives have a fitted effect of over 55% in size
#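 Chicken DT40 Tdp1-/- cells stably complemented with human TDP1 were seeded at 400 cells/well with DMSO in place of 20 nM camptothecin. After compound pinning, cells grew at least 48 hr at 37 °C; viability read by CellTiter-Glo luminescence.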
# An asterisk follows results filed as active; i = inactive; ? = inconclusive; · = not tested or not shown. Most compounds without a hit are left out; they make up all but 19% or so of the library. Calls follow the shape of the dose curve; as a rule, active = well fitted curve in the direction sought with a large enough effect; inconclusive = small, poorly fitted or top-dose-only effect, or another doubt; inactive = no such curve, though single readings can be large; an effect the other way counts as inactive or inconclusive. Unless noted, % is scaled to controls: 0 for no effect and ±100 for the full control effect; potency is read from the fitted curve at half-maximal effect.
SMILES,KB-3-1 cytotox,KB-V1 MDR tox,HT1080 IDH1KD tx,HT1080-NT tox,TDP1 cell CPT,DT40 TDP1 no CPT
COc1ccc(OC)c(CNC(=O)CCCn2nc(C)c3c(C)n(-c4ccc(C)cc4)nc3c2=O)c1,·,·,·,·,23µM*,21µM*
CCn1c(COc2ccccc2Cl)nnc1SCC(=O)Nc1ncccc1C,i,?,7%,2%,-9%,1%
O=C(c1csnn1)N1CCC[C@@]2(CCN(c3ccncc3)C2)C1,·,·,·,·,-3%,-11%
Cc1noc(C)c1C(=O)N1CCC2(CCCN(C(=O)Nc3ccccc3)C2)CC1,·,·,·,·,16%,-2%
Cc1cc(-n2cnc3c(=O)[nH]cnc32)ccc1N,i,i,13%,7%,-2%,-3%
O=C1c2ccccc2C(=O)N1c1nc(-c2ccc(Cl)cc2)cs1,i,i,·,·,?,?
O=C(Nc1cccc(S(=O)(=O)N2CCCCC2)c1)c1ccc2ncsc2c1,?,i,-10%,-6%,?,?
Nc1ncnc2c1ccn2[C@H]1CN(Cc2ccc3c(c2)OCO3)C[C@@H](CO)O1,i,i,0%,?,?,13µM*
Cc1ccc(NCc2cccn2-c2nnc(N3CCCCCC3)s2)cc1,i,i,·,·,?,16µM*
COc1ccccc1CNc1ncnc2c1cnn2-c1ccc(C)cc1,i,i,·,·,-27%,-12%
O=S1(=O)N=C(Oc2ccccc2F)c2ccccc21,i,i,·,·,·,·
COc1ccc(C2c3c(n(C)c4ccccc34)C(=O)N2CC(=O)Nc2cc(Cl)ccc2C)cc1 (configuration not stated),i,i,·,·,?,21µM*
NC(=O)c1ccccc1NC(=O)CN1CCN(Cc2ccc(Cl)cc2Cl)CC1,?,?,-3%,0%,?,23µM*
COc1cc(/C=C2\SC(=O)N(Cc3ccc(Cl)cc3)C2=O)cc([N+](=O)[O-])c1O,i,?,10%,5%,?,23µM*
CCC(Sc1nc(C)cc(=O)[nH]1)C(=O)Nc1sc2c(c1C#N)CCCC2 (configuration not stated),i,?,12%,0%,16µM*,16µM*
Clc1ccc2oc(-c3ccccc3)cc(=NCCCN3CCOCC3)c2c1,?,21µM*,?,?,?,?
CN=C1NN=C(c2cc(C)n(-c3c(C)n(C)n(-c4ccccc4)c3=O)c2C)CS1,?,i,10%,3%,-5%,-17%
Cc1ccc(-n2nc3c(N4CCC(C(=O)NCCc5cccs5)CC4)nnc(C)c3c2C)cc1,i,i,16µM*,?,26µM*,29µM*
COc1cc(OC)cc(-n2nnc(-c3nc(-c4ccccc4Cl)no3)c2N)c1,i,i,·,·,?,?
